# Compounds with a hit are over-represented: about 4.7% of the library has one in this group of screens.
# SKKanGAS inh: blocks kanamycin growth of S. pyogenes SKKanGAS strain | BacTiter-Glo, 6 h | inhibition, % at 7.5 µM | hit rate 1.3% among 300,000;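 active = mean replicate score, as percent of positive control median, at least 50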;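 note: strain carries kanamycin resistance gene driven by streptokinase promoter and grows in 40 µg/ml kanamycin; loss of luminescence reflects streptokinase promoter inhibition or plain growth inhibition; 0% = median of DMSO wells and 100% = positive control at its reference dose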
# EBI2 block: antagonists of human EBI2 receptor; P32249; EBI2 beta-arrestin recruitment, luminescence, 7a,25-OHC stimulated; inhibition, % at 5 µM; hit rate 0.81% among 360,000; AID 651636; in the data active = inhibition above about 38%;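 note: enzyme fragment complementation signal reports receptor beta-arrestin coupling in cells; 0% = agonist plus DMSO wells and 100% = wells without agonist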
# Target sequence (P32249 whole entry, looked up, the tested form may be a part): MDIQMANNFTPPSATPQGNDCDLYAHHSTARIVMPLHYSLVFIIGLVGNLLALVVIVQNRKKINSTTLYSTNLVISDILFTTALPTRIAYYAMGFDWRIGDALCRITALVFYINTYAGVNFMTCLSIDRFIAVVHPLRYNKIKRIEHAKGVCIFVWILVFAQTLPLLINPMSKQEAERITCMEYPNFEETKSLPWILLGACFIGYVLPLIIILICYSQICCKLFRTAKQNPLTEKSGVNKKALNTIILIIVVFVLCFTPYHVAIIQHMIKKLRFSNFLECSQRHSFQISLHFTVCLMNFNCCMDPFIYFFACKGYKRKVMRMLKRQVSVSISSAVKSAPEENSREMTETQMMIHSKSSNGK
# PfHsp90 yeast 2: reduces growth (ATP signal) of yeast expressing P. falciparum Hsp90; hit rate 0.32% among 310,000; inhibition, % at 9.4 µM; S. cerevisiae expressing PfHsp90, BacTiter-Glo ATP, 48 h; yeast lacking PDR1 and PDR3 efflux regulators;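 active = every replicate shows inhibition above about 80%, whatever the replicate mean, limit read from the data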;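 note: 0% = DMSO neutral controls and 100% = 20 µM radicicol positive controls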
# tim10-1 inh: inhibits growth of tim10-1 mutant yeast | hit rate 2.2% among 330,000 | AID 463190 | S. cerevisiae tim10-1 ts strain growth, BacTiter-Glo, 24 h | inhibition, % at 20 µM;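 active = inhibition of at least 40%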;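 note: mutant grown at 25 °C; 0% = DMSO wells with yeast and 100% = wells holding no yeast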
# TIM10 inh: inhibits growth of TIM10 yeast strain. AID 463195. inhibition, % at 10 µM. hit rate 1.4% among 330,000. S. cerevisiae TIM10 strain growth, BacTiter-Glo luminescence, 24 h;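 active = inhibition of 40% or more at the single tested concentration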;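 note: wild-type TIM10 isogenic control strain grown at permissive 25 °C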
# tim23-1 inh: inhibits growth of tim23-1 mutant yeast. S. cerevisiae tim23-1 growth, BacTiter-Glo luminescence, 24 h. inhibition, % at 20 µM. hit rate 1.3% among 330,000;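 active = growth inhibition of the mutant yeast at or above 50%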;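 note: temperature-sensitive mutant grown at 25 °C; plate controls were DMSO-treated mutant yeast for no effect and medium wells lacking yeast for full effect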
# tim10-1 confirm: tim10-1 yeast growth inhibition, confirmed | shares compounds with tim10-1 inh | S. cerevisiae tim10-1 ts strain growth, BacTiter-Glo, 24 h | inhibition, % at 20 µM | hit rate 56% among 7,400;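 active = inhibition of yeast growth at or above a set limit in either of two repeat tests at 20 µM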;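 note: tim10-1 mutant grown at permissive 25 °C to find synthetic lethal compounds; 0% = DMSO yeast wells and 100% = medium wells without yeast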
# * hit, by the source's call; nt = no result shown.
SMILES,SKKanGAS inh,EBI2 block,PfHsp90 yeast 2,tim10-1 inh,TIM10 inh,tim23-1 inh,tim10-1 confirm
CC[C@@H]1CC=C[C@H]2[C@H]1C(=O)N(Cc1ccccc1)[C@H]2c1ccc(C(F)(F)F)cc1,40,19,8,36,35,43,nt
CC(C)C1OC(c2cccc(NC(=O)c3cccs3)c2)OCC1(C)C (centres undefined),13,-12,-40,44*,39,23,32*
CCCCCCC(=O)O,nt,-10,6,10,7,4,nt
CCCCCC(=O)NNC(=S)NC(=O)c1cccc([N+](=O)[O-])c1,-14,-9,-9,22,24,5,nt
Cc1cc(C)cc(-n2ncc3c2CCCC3NC(=O)c2csnn2)c1 (centres undefined),-1,5,-4,41*,17,42,27
COc1ccc(NC(=O)CN(C)C(=O)c2cnc(Cl)c(Cl)c2)cc1,11,-9,28,-16,-12,2,nt
CC(C)COc1ccc(CNC(=S)Nc2ccccc2)cc1Cl,5,-2,18,22,26,12,nt
COc1ccc(C(=O)C(=O)c2ccc(OCCO)cc2)cc1,2,-10,-6,15,12,17,nt
CCOC(=O)NC1(NC2CCCCC2)Oc2ccccc2O1,-7,-14,-3,40*,37,46,28
COc1ccc(-c2cc(C(=O)OCc3ccccn3)c3ccccc3n2)cc1,12,15,-7,42*,22,31,14
COc1cccc(OC)c1C(=O)Nc1ccc(Br)c(C(=O)c2ccccc2)c1,-2,-14,2,41*,5,35,9
CCOc1cc2nc3c4ccccc4n(C)c3nc2cc1OCC,-17,37,-12,47*,11,20,17
Cc1ccc(S(=O)(=O)N(C)CC(=O)O/N=C(\N)c2cccc(Br)c2)cc1,0,10,-18,50*,24,26,52*
O=C1C/C(=C\c2c(F)cccc2Cl)N2CCC1CC2,8,3,-2,-3,-10,5,nt
COc1ccc(-n2cc3c(-c4cccc(Br)c4)nnc(C)c3n2)cc1,28,22,-5,46*,26,48,31
COC(=O)/C=C1\SC(=NC(=O)c2ccc(-c3ccccc3)cc2)NC1=O,nt,9,-9,1,13,5,nt
Nc1nc(-c2cccnc2)nc2sc3c(c12)CCCC3,6,1,16,52*,31,39,33*
CC12CCC(C(=O)Nc3nccs3)(OC1=O)C2(C)C (centres undefined),1,-9,nt,27,4,9,nt
Cc1ccc(C(=O)C2=C(O)C(=O)N(Cc3ccco3)C2c2cccc(Cl)c2)o1 (centres undefined),22,2,nt,14,-5,5,nt
CCCCN(Cc1ccco1)C(=O)C1CCCN(c2ncnc3c2nc2n3CCCCC2)C1 (centres undefined),-9,18,-11,41*,15,34,-2
CCNC(=O)COc1ccc(/C=C2\COc3ccccc3C2=O)cc1OC,-10,-47,6,46*,36,39,29
Cc1[nH]n(-c2ccccc2)c(=O)c1C(c1ccccc1C(=O)O)c1c(C)[nH]n(-c2ccccc2)c1=O,-1,-1,3,-6,6,9,nt
Cc1c(NC(=O)CN2CCN(c3cccc(Cl)c3)CC2)c(=O)n(-c2ccccc2)n1C,-2,8,-1,6,-7,1,nt
O=S(=O)(Nc1cccc(Cl)c1)c1ccc(-n2cccn2)cc1,-3,-1,4,24,28,33,nt
O=C(CCCOc1ccc(Cl)cc1Cl)NCC1CCCO1 (centres undefined),0,6,30,16,-13,-3,nt
SMILES,SKKanGAS inh,EBI2 block,PfHsp90 yeast 2,tim10-1 inh,TIM10 inh,tim23-1 inh,tim10-1 confirm
CC(=O)c1ccc(NC(=O)C(=O)c2cn(CC(=O)N3CCCCC3)c3ccccc23)cc1,-8,0,13,5,-2,-9,nt
Cc1cccc(/N=C/c2sc3ccccc3c2O)n1,18,-34,5,7,3,-7,nt
CCOc1ccc(/C=N/NC(=O)c2ccccc2NC(=O)c2ccc(OC)cc2)cc1,3,6,8,19,20,21,nt
C/C=C(/C(=C/C)c1ccc(O)cc1)c1ccc(O)cc1,1,26,-14,44*,39,50,43*
NC(=O)N/N=C/c1ccc(-c2cccc(C(F)(F)F)c2)o1,-25,31,16,1,19,2,nt
Clc1ccc(CNc2ncccn2)cc1,1,-9,7,nt,nt,nt,nt
